We go through 42 compounds from PubChem BioAssay (NCATS).

Structures are written as SMILES. Inconclusive results are not listed. Where a call stands in place of a potency, no number is given. Calls of active or inactive are those of the source. Calls come from the whole dose curve; as a rule, active = well fitted curve in the direction sought with a large enough effect; inconclusive = small, poorly fitted or top-dose-only effect, or another doubt; inactive = no such curve, though single readings can be large; an effect the other way counts as inactive or inconclusive.

The target in assay [1] is Aldehyde dehydrogenase, mitochondrial (Homo sapiens) (UniProt P05091). The experiment in a line: qHTS for Inhibitors of the Aldehyde Dehydrogenase Family (ALDH2) Primary screen (AID 2061308). Note: nearly all actives have a fitted effect of over 55% in size. In general terms: qHTS replaces the single test concentration by a dilution series.
For assay [2], the target named is Retinaldehyde dehydrogenase 3 (Homo sapiens) (UniProt P47895). Briefly: qHTS for Inhibitors of the Aldehyde Dehydrogenase Family (ALDH1A3) Primary screen (AID 2061315).

For the compound `Cc1cc2c(s1)c1c(n2C)C(=O)N(Cc2ccccc2F)C1`, the Potency result in assay [1] and in assay [2] was “inactive” each time.
On to `COC(=O)c1ccccc1S(=O)(=O)Nc1cc(=O)c2ccccc2[nH]1`, for which the Potency result in assay [1] and in assay [2] was “inactive” each time.
On to `Cc1ccc2nsnc2c1S(=O)(=O)Nc1cccc2cccnc12`, for which the Potency entry in assay [1] and in assay [2] was “inactive” in each case.
Regarding `O=S(=O)(c1ccc2c(c1)OCCO2)N1CCN(S(=O)(=O)c2c(F)cccc2F)CC1`, the Potency entry in assay [1] and in assay [2] was “inactive” each time.
For `C=CC(=O)Nc1cc(Nc2ncc(Cl)c(-c3c[nH]c4ccccc34)n2)c(OC)cc1N(C)CCN(C)C`, the Potency entry in assay [1] and in assay [2] was “inactive” throughout.
For the compound `CCc1ccc2oc(=O)cc(CN3CCN(c4ccccc4F)CC3)c2c1`, the Potency result in assay [1] and in assay [2] was “inactive” throughout.
Regarding `Cc1cc(N[S+](=O)([O-])c2cc3c(cc2Cl)CCC(=O)N3)ccc1Br`, the Potency result in assay [1] and in assay [2] was “inactive” throughout.
For the compound `CC1(C)CC[C@]23CO[C@@]4(CCC5[C@@]6(C)CC[C@H](O[C@@H]7OC[C@H](O[C@@H]8O[C@H](CO)[C@@H](O)[C@H](O)[C@H]8O[C@@H]8OC[C@@H](O)[C@H](O)[C@H]8O)[C@H](O)[C@H]7O[C@@H]7O[C@H](CO)[C@@H](O)[C@H](O)[C@H]7O)[C@@](C)(CO)C6CC[C@@]5(C)[C@]4(C)C[C@H]2O)[C@@H]3C1` (some centres undefined), the Potency result in assay [1] and in assay [2] was “inactive” each time.
In the case of `COc1cc(Cn2ncc3c4sc(C)cc4n(C)c3c2=O)cc(OC)c1`, the Potency entry in assay [1] and in assay [2] was “inactive” in each case.
`O=C(OCC#CCSc1nnc(-c2cccc3ccccc23)o1)c1ccc(F)c(F)c1`: the Potency result in assay [1] and in assay [2] was “inactive” each time.
Regarding `CN(Cc1cncn1C)c1ncnc2ccc(-c3ccc4c(c3)OCO4)cc12`, the Potency entry in assay [1] and in assay [2] was “inactive” throughout.
As to `Cc1cccc(C(=O)NCC(=O)OC(C(=O)Nc2cc(C(F)(F)F)ccc2Cl)c2ccccc2)c1` (centres undefined), the Potency entry in assay [1] and in assay [2] was “inactive” throughout.
`CCCn1ncc(CN2CCCC(C(=O)c3cccc(OC(C)C)c3)C2)c1C` (centres undefined): the Potency result in assay [1] and in assay [2] was “inactive” each time.
For the compound `Clc1cccc(-c2ccc3ncnc(NCc4ccc5c(c4)OCO5)c3c2)c1`, the Potency entry in assay [1] and in assay [2] was “inactive” in each case.
As for `Cn1cccc1CN=C1NC2=C(C(=O)CCC2)C(c2[nH]ncc2Cl)N1` (centres undefined), the Potency entry in assay [1] and in assay [2] was “inactive” each time.
Take `CC(C)(C)OC(=O)CC(=O)NNC(=O)c1nc2ccccc2[nH]1`: the Potency entry in assay [1] and in assay [2] was “inactive” each time.
For the compound `COc1ccc(OC)c(-c2nnc(NC(=O)Nc3ccc4ccccc4c3)s2)c1`, the Potency entry in assay [1] and in assay [2] was “inactive” throughout.
Turning to `NC(=O)C1CCN(c2nc(-c3ccccc3C(F)(F)F)cs2)CC1`, the Potency result in assay [1] and in assay [2] was “inactive” in each case.
Take `CCC1CCCN(C(=O)CC(c2ccc3c(c2)OCO3)c2c(O)cc(OC)cc2OC)C1` (centres undefined): the Potency entry in assay [1] and in assay [2] was “inactive” in each case.
With `Oc1cccc2cc(N3CCCC3)cnc12`, the Potency result in assay [1] and in assay [2] was “inactive” each time.
With `Cc1ccc(NS(=O)(=O)c2cc3c(cc2NCCO)NC(=O)CC3)cc1C`, the Potency entry in assay [1] and in assay [2] was “inactive” each time.
`O=C1CCCC2=C1C(c1ccc(Cl)cc1)N=C(Nc1nc3ccccc3o1)N2` (centres undefined): the Potency result in assay [1] and in assay [2] was “inactive” throughout.
`Cc1ccc(NS(=O)(=O)c2cc3c(cc2Br)NC(=O)CO3)cc1C`: the Potency result in assay [1] and in assay [2] was “inactive” each time.
Turning to `C/C(=C\c1ccc2c(c1)OCCO2)C1Nc2cccc3cccc(c23)N1`, the Potency entry in assay [1] and in assay [2] was “inactive” in each case.
`CCC(=O)NC(c1cccs1)c1ccc2cccnc2c1O` (centres undefined): the Potency entry in assay [1] and in assay [2] was “inactive” in each case.
Turning to `COc1ccc(CCc2nc3c(C)c(-c4c(C)noc4C)c(C)cc3n2CCN2CCOCC2)cc1`, the Potency result in assay [1] and in assay [2] was “inactive” each time.
In the case of `CC(C)c1ccccc1-c1ncc(F)c(NCC2CCN(c3cccnc3)CC2)n1`, the Potency entry in assay [1] and in assay [2] was “inactive” throughout.
In the case of `CCCCC1CCC(C(=O)Nc2ccc(S(=O)(=O)Nc3nccs3)cc2)CC1` (centres undefined), the Potency result in assay [1] and in assay [2] was “inactive” each time.
For the compound `Cc1nc2cc(C(=O)NCc3ccccn3)nn2c(C)c1Cc1cccc(Cl)c1`, the Potency result in assay [1] and in assay [2] was “inactive” throughout.
With `CC(C)(C)n1nc(Cc2cccc3ccccc23)c2c(N)ncnc21`, the Potency entry in assay [1] and in assay [2] was “inactive” throughout.
In the case of `Cc1ccc(-c2cc(C(=O)Nc3ccccc3)c3ccccc3n2)cc1C`, the Potency entry in assay [1] and in assay [2] was “inactive” throughout.
In the case of `N#Cc1no[n+]([O-])c1-c1ccccc1`, the Potency result in assay [1] and in assay [2] was “inactive” each time.
Consider `Cc1ccc(CNc2nc(-c3ccccc3C(F)(F)F)nc3ccccc23)s1`, for which the Potency result in assay [1] and in assay [2] was “inactive” each time.
In the case of `Cc1ccc(S(=O)(=O)Nc2cnccc2C(=O)Nc2ccc(S(=O)(=O)Nc3nccs3)cc2)cc1`, the Potency result in assay [1] and in assay [2] was “inactive” each time.
As to `CCOC(=O)c1nnc(N[S+](=O)([O-])c2ccc(NC(=O)Cc3ccc(Cl)c(Cl)c3)cc2)s1`, the Potency result in assay [1] and in assay [2] was “inactive” each time.
For `FC(F)(F)c1ccccc1-c1nc(NCc2ccc(-c3ccc4c(c3)OCO4)cc2)c2ccccc2n1`, the Potency result in assay [1] and in assay [2] was “inactive” in each case.
Take `C(=Nc1cccnc1)c1cccs1`: the Potency result in assay [1] and in assay [2] was “inactive” in each case.
Regarding `O=[S+]([O-])(c1ccc2ncsc2c1)N1CCN([S+](=O)([O-])c2c(F)cccc2F)CC1`, the Potency entry in assay [1] and in assay [2] was “inactive” each time.
`Clc1cccc(-c2ccc3ncnc(NCc4cccs4)c3c2)c1`: the Potency entry in assay [1] and in assay [2] was “inactive” throughout.
With `CCc1c(C)nc2cc(-c3ccc(OC)c(OC)c3)nn2c1N1CCCC1`, the Potency result in assay [1] and in assay [2] was “inactive” throughout.
As for `Cn1c(=O)c2c(nc(CN3CCN(C(=O)C4CC4)CC3)n2Cc2ccccc2Cl)n(C)c1=O`, the Potency entry in assay [1] and in assay [2] was “inactive” in each case.
For `O=C(OCC#CCSc1nnc(-c2cccc3ccccc23)o1)c1sc2ccccc2c1Cl`, the Potency result in assay [1] and in assay [2] was “inactive” each time.
